In PubChem BioAssay (Tox21):
Records with an inconclusive call do not appear. Where a call stands in place of a potency, no number is given. Calls of active or inactive are those of the source. Calls follow the shape of the full dose curve.

Each molecule was assayed against Beta-2 adrenergic receptor (Homo sapiens) (UniProt P07550) (assay: Adrenergic beta2 receptor (ADRB2) small molecule agonists, cell-based qHTS assay (AID 1963593;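 as to activation: CHO cells stably overexpressing human ADRB2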)). Conditions: CHO-ADRB2 cells, cAMP HTRF, 30 min; series mostly up to 92.4 µM.
Beta-2 adrenergic receptor (Homo sapiens), sequence (P07550 whole entry, looked up): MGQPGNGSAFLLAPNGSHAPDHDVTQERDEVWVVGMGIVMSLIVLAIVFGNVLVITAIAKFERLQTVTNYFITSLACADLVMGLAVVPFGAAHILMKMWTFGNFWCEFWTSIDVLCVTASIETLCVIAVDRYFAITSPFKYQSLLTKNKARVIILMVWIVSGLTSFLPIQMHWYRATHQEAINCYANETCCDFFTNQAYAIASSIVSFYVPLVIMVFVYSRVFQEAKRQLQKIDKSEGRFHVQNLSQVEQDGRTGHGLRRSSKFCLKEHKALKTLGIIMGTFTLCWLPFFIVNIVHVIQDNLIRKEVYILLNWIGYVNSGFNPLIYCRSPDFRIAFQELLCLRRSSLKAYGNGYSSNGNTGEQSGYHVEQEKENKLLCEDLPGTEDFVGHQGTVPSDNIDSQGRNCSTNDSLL
Method in brief: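 CHO cells stably over-expressing ADRB2 were plated overnight at 37C, then dosed with compounds plus a stimulation mix containing 100uM IBMX and 25uM Ro-20-1724 for 0.5hr at room temperature. cAMP was measured by HTRF competition, 1hr.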
Potency is read from the fitted curve at half-maximal effect.

| Structure (SMILES) | Potency | activation |
| --- | --- | --- |
| CCCN(CCC)CCc1c[nH]c2ccccc12 | inactive | – |
| CCOC(=O)C(SP(=S)(OC)OC)c1ccccc1 (stereo not drawn) | inactive | – |
| c1coc(-c2nc3ccccc3[nH]2)c1 | inactive | – |
| O=C1c2ccccc2C(=O)c2ccccc21 | – | -36.8% [at 19 µM] (inactive) |
| C[C@H](N)[C@H](O)c1ccc(O)c(O)c1 | 7.5 µM (active) | – |
| C=CC(=O)OCC(COC(=O)C=C)(COC(=O)C=C)COC(=O)C=C | 24.3 µM (active) | – |
| O=CCCl | inactive | – |
| ClC1=C(Cl)[C@]2(Cl)[C@@H]3[C@@H]4C[C@@H]([C@H]5O[C@@H]45)[C@@H]3[C@@]1(Cl)C2(Cl)Cl | 10.9 µM (active) | – |
| CCCN1CCC[C@@H]2Cc3nc(N)ncc3C[C@H]21 | inactive | – |
| CNC(=O)Oc1cccc(C(C)C)c1 | inactive | – |
| CC(=O)OC(c1ccccc1)C(Cl)(Cl)Cl (stereo not drawn) | inactive | – |
| CC(=O)[O-].CC(=O)[O-].O.O.[Cd+2] | inactive | – |
| NC(=O)CI | inactive | – |

The molecules below were run against D(2) dopamine receptor (Homo sapiens) (UniProt P14416) (assay: Dopamine D2 receptor (DRD2) small molecule agonists, cell-based qHTS assay (AID 1963594; also: nearly all actives have a fitted effect of over 35% in size)). Conditions: HEK293-DRD2 cAMP HTRF, agonist mode, 30 min; series mostly up to 92.4 µM.
D(2) dopamine receptor (Homo sapiens), sequence (P14416 whole entry, looked up): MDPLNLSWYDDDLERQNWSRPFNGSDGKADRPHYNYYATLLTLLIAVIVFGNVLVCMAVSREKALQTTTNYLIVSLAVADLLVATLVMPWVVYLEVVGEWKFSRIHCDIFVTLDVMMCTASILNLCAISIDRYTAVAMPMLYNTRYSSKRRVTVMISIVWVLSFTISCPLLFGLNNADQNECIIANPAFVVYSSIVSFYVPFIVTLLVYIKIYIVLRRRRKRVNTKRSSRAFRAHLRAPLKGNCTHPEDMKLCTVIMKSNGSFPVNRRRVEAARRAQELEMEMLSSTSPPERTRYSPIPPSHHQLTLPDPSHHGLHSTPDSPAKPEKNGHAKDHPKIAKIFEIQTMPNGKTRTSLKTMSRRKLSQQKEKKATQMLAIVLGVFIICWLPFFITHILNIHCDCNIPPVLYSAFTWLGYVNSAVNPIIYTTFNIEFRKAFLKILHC
Method in brief: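 cAMP accumulation in DRD2-HEK293 cells measured by HTRF after 1 h detection; compounds added 10 min before NKH477 (200nM […]) forskolin-analogue stimulation, 30 min at room temperature, with Ro20-1724 present at 0.1 mM final.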

| Structure (SMILES) | Potency | activation |
| --- | --- | --- |
| CCCN(CCC)CCc1c[nH]c2ccccc12 | 21.4 µM (active) | – |
| CCOC(=O)C(SP(=S)(OC)OC)c1ccccc1 (stereo not drawn) | inactive | – |
| c1coc(-c2nc3ccccc3[nH]2)c1 | inactive | – |
| CC1CCC(C(C)C)C(OC(=O)c2ccccc2N)C1 (stereo not drawn) | inactive | – |
| Cc1ccn2nc(S(=O)(=O)Nc3c(F)cccc3F)nc2n1 | inactive | – |
| O=[N+]([O-])c1ccc(Cl)c(Cl)c1Cl | inactive | – |
| CCOP(=S)(Oc1cnc(C(C)(C)C)nc1)OC(C)C (stereo not drawn) | inactive | – |
| O=C1c2ccccc2C(=O)c2ccccc21 | – | -2.1% [at 19 µM] (inactive) |
| C[C@H](N)[C@H](O)c1ccc(O)c(O)c1 | inactive | – |
| CCCCN(N=O)C(=N)N[N+](=O)[O-] | inactive | – |
| IC(I)=C(I)I | inactive | – |
| CON(C)C(=O)Nc1ccc(Br)c(Cl)c1 | inactive | – |
| C=CC(=O)OCC(COC(=O)C=C)(COC(=O)C=C)COC(=O)C=C | inactive | – |
| CCNC(=O)NC(=O)/C(C#N)=N/OC | inactive | – |
| CC(=O)[O-].CC(=O)[O-].[Hg+2] | 14.2 µM (active) | – |
| O=CCCl | inactive | – |
| Nc1cc(Cl)ccc1Cl | inactive | – |
| CNC(=O)Oc1cccc(C(C)C)c1 | inactive | – |
| CC(=O)OC(c1ccccc1)C(Cl)(Cl)Cl (stereo not drawn) | inactive | – |
| CC(=O)[O-].CC(=O)[O-].O.O.[Cd+2] | inactive | – |
| NC(=O)CI | inactive | – |
| CCN(CC)c1nc(C)cc(OP(=S)(OC)OC)n1 | inactive | – |
| COC(=O)C(C)N(C(=O)Cc1ccccc1)c1c(C)cccc1C (stereo not drawn) | inactive | – |
| CCCSP(=O)(OCC)SCCC | inactive | – |
| OCCBr | inactive | – |
